Results: PubChem BioAssay (EPA / NIEHS)
Inconclusive results are not listed. Active and inactive are the calls of the source. Rule for the calls, unless noted: active = hit-call score of the fitted dose curve at least 0.9, where 1 is the maximum; inconclusive = response in the unintended direction; inactive = score below 0.9.

Tests used:
[1] = TOX21_p53_BLA_p2_viability: Viability Assessment in the Tox21 HCT-116 p53 Agonism Beta-lactamase Assay, Phase 2 (AID 2283591);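 note: compound exposure lasted 16 h at 37 °C; actives lower the ATP signal meaning cytotoxicity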
In short: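 Cytotoxicity readout: CellTiter-Glo ATP luminescence, 30 min at room temperature, after the beta-lactamase read. Cells were HCT116 exposed 16 h at 37C to compounds pin-transferred at 217-fold dilution from DMSO stocks.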

[2] = TOX21_p53_BLA_p3_viability: Viability Assessment in the Tox21 HCT-116 p53 Agonism Beta-lactamase Assay, Phase 3 (AID 2283593);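 note: cells exposed to compound for 16 h before reading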
In short: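 Cellular ATP was quantified by CellTiter-Glo luminescence, read after 30 min at room temperature. Beforehand, HCT116 cells (4000/well) received compound 5 h post-seeding, 217-fold diluted from DMSO, then incubated 16 h at 37C.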

[3] = molecular target: Cellular tumor antigen p53 (Homo sapiens) (UniProt P04637); test: TOX21_p53_BLA_p3_ratio: Tox21 HCT-116 p53 Agonism Beta-lactamase Assay, Ratio, Phase 3 (AID 2283596)
Sequence of Cellular tumor antigen p53 (Homo sapiens) (P04637 whole entry, looked up): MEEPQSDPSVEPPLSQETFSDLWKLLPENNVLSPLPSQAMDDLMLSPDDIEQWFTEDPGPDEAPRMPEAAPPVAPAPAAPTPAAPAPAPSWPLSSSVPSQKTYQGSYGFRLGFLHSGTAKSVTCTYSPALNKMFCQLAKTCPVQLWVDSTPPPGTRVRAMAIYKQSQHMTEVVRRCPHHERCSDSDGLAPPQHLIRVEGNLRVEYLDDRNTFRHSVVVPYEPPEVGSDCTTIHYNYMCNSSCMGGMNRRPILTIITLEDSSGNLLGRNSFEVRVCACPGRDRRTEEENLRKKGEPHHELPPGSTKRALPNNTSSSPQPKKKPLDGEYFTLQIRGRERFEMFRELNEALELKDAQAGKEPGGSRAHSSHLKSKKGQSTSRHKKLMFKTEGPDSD
In short: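 Cells were seeded at 4000/well, rested 5 h at 37C, then dosed with DMSO compound solutions (217-fold dilution) for 16 h. CCF4-AM substrate was loaded for 2 h at room temperature, and the 460/530 nm emission ratio was fitted for gain of signal versus DMSO.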

[4] = TOX21_p53_BLA_p4_viability: Viability Assessment in the Tox21 HCT-116 p53 Agonism Beta-lactamase Assay, Phase 4 (AID 2283597);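 note: hits lower the luminescence signal meaning cytotoxicity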
In short: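 Viability is taken as cellular ATP: after 16 h compound exposure of HCT116 cells and a 2 h room-temperature CCF4-AM substrate step, CellTiter-Glo reagent is added and luminescence is measured 30 min later.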

[5] = TOX21_p53_BLA_p5_viability: Viability Assessment in the Tox21 HCT-116 p53 Agonism Beta-lactamase Assay, Phase 5 (AID 2283600)
In short: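 Viability is taken from cellular ATP content, measured by luciferase luminescence in the same wells after the beta-lactamase ratio read. Cells are seeded at 4000 per well and exposed to DMSO-dissolved compounds, diluted 217-fold, for 16 h.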

[6] = molecular target: Cellular tumor antigen p53 (Homo sapiens) (UniProt P04637); test: TOX21_p53_BLA_p5_ratio: Tox21 HCT-116 p53 Agonism Beta-lactamase Assay, Ratio, Phase 5 (AID 2283599)
In short: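 Beta-lactamase reporter ratio (blue 460 nm over green 530 nm, 405 nm excitation) after 2 h CCF4-AM loading, in HCT-116 cells exposed 16 h at 37 C to compounds pinned at 217-fold dilution. Increases relative to DMSO baseline scored.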

[7] = molecular target: Cellular tumor antigen p53 (Homo sapiens) (UniProt P04637); test: TOX21_p53_BLA_p4_ratio: Tox21 HCT-116 p53 Agonism Beta-lactamase Assay, Ratio, Phase 4 (AID 2283601)
In short: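 Signal is the blue/green (460nm/530nm) ratio of cleaved versus uncleaved CCF4-AM substrate, read after 2 h substrate loading. Cells were HCT116 carrying the p53-responsive beta-lactamase reporter, dosed 16 h at 37C, 5% CO2; CellTiter-Glo measured in parallel.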

[8] = CCTE_Harrill_HTTr_Viability_MCF7: CCTE's 6-hour Cell Viability Assessment for the High-Throughput Transcriptomics (HTTr) Platform, in MCF-7 cells cultured in DMEM + 10% fetal bovine serum, Harrill Lab (AID 2284010; active = hit-call score of the fitted dose curve at least 0.9, where 1 is the maximum; inactive = score below 0.9)
In short: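 Read-out is propidium iodide gain of signal by high-content imaging, reflecting membrane integrity loss. Measurements are taken 6 h after dosing, eight concentrations per chemical, with DMSO serving as baseline for bidirectional curve fitting.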

[9] = CCTE_Harrill_HTTr_Apoptosis_MCF7: CCTE's 6-hour Apoptosis Assessment for the High-Throughput Transcriptomics (HTTr) Platform, in MCF-7 cells cultured in DMEM + 10% fetal bovine serum, Harrill Lab (AID 2284011; active = hit-call score of the fitted dose curve at least 0.9, where 1 is the maximum; inactive = score below 0.9)
In short: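 Cells are dosed with test chemicals at eight concentrations and imaged 6 hours later for caspase-3/7 activity using a green fluorogenic detection reagent. Activity is fitted in both directions against DMSO controls.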

Measured: AC50

CCN(CC)C(=O)N[C@H]1C[C@@H]2c3cccc4[nH]cc(c34)C[C@H]2N(C)C1
inactive: [1] | [2] | [3] | [4] | [5]

NNC(=O)c1ccccc1
inactive: [1] | [2] | [3] | [6] | [5] | [7]

CCCN(CCC)C(=O)Cc1c(-c2ccc(Cl)cc2)nc2ccc(Cl)cn12
inactive: [1] | [2] | [4] | [5] | [7]

CC1(C)C(/C=C(\Cl)C(F)(F)F)C1C(=O)OC(C#N)c1cccc(Oc2ccccc2)c1 (configuration not stated)
inactive: [1] | [2] | [3] | [4] | [7]

CO[C@H]1[C@@H](O)C[C@H](O[C@H]2[C@@H](O)C[C@H](O[C@H]3[C@@H](O)C[C@H](O[C@H]4CC[C@@]5(C)[C@H](CC[C@@H]6[C@@H]5C[C@@H](O)[C@]5(C)[C@@H](C7=CC(=O)OC7)CC[C@]65O)C4)O[C@@H]3C)O[C@@H]2C)O[C@@H]1C
inactive: [3] | [7]
active: [1] 109 nM | [2] 101 nM | [4] 98.4 nM | [5] 83.6 nM

CCOS(C)(=O)=O
inactive: [1] | [2] | [3] | [4] | [6] | [7]

CCCC(C)(COC(N)=O)COC(=O)NC(C)C (configuration not stated)
inactive: [1] | [2] | [3] | [4] | [6] | [5] | [7] | [8] | [9]

S=C=NCCc1ccccc1
inactive: [1] | [2] | [6]
active: [3] 59300 nM

CCOP(=O)(OCC)SCCSCC (tested in a mixture with another compound)
inactive: [1] | [2] | [3] | [4] | [6] | [7]

O=C(Cl)/C=C/C(=O)Cl
inactive: [1] | [2] | [4] | [6] | [5]

O=[N+]([O-])[O-].[Tl+]
inactive: [1] | [2] | [4] | [5]

C[C@]12CC[C@H]3[C@@H](CCC4=CC(=O)CC[C@@]43C)[C@@H]1CC[C@@H]2OC(=O)CCc1ccccc1
inactive: [1] | [2] | [4] | [6] | [5]

CC(=O)CCC(C)=O
inactive: [1] | [2] | [4] | [6]

CC(=O)Nc1cc([As](=O)(O)O)ccc1O
inactive: [1] | [2] | [3] | [4] | [6] | [7]

COc1ccc2c(c1OC)C(=O)O[C@@H]2[C@H]1c2cc3c(cc2CCN1C)OCO3
inactive: [1] | [2] | [3] | [6] | [5] | [7]
